Source: PubChem BioAssay
Inconclusive results are not listed. For some of these results: Potency and affinity values are given separately. The source made the active and inactive calls. Unless noted, no rule for the calls is given here. Numbered stars: 1 amine (or outer) side, 2 acyl side, 3 side chain; on linkers, the order of the positions; unused ones are H or OH. Bridge positions count the residues as written; N and C are the ends. Square brackets hold non-standard residues; d marks the D form. Peptide text beside a SMILES is read from it. I, II: the chains in the order shown. Actinocin(9to1) = Cc1c2oc3c(C)ccc(C(=O)[*:1])c3nc-2c(C(=O)[*:2])c(N)c1=O; NMeV = CN[CH](C(=O)O)C(C)C; Sar = CNCC(=O)O

Tests used:
[1] = viability loss in pontine glioma line – cell-based, SU-DIPG-XIII, MIPE4.0, CellTiter-Glo, qHTS, dose response (AID 1347061; cut-off not given, nearly all actives have AC50 up to about 37 µM;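 also: cells exposed to compound for 48 hours before readout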); details: CellTiter-Glo ATP luminescence
[2] = viability loss in pontine glioma line – cell-based, SU-DIPG-IV, MIPE4.0, CellTiter-Glo, qHTS, dose response (AID 1347063; cut-off not given, nearly all actives have AC50 up to about 30 µM;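 also: compound exposure lasted 48 hours before the viability readout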); details: CellTiter-Glo ATP luminescence
[3] = blockers of polyQ-driven CASP3 activation – cell-based (AID 1583); details: polyglutamine-induced caspase-3 activation, cell assay; stronger effect = higher value;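 tested at 10 µM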
[4] = yeast 75Q aggregation reduction – 75Q-TubU reporter (AID 1593); details: Yeast 75Q polyglutamine aggregation reporter
[5] = restoration of touch response, mutant HTT neurons – whole organism, C. elegans mechanosensory neurons, N-terminal huntingtin (AID 1599); details: C. elegans polyQ-huntingtin mechanosensory neurons, stronger effect = higher value
[6] = blockers of cytochrome c efflux from mitochondria – biochemical, purified mitochondria (AID 1603); details: stronger effect = lower value;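 also: mouse liver mitochondria challenged with calcium chloride; signal normalized to the plate average as 100%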
[7] = polyglutamine aggregate formation blockers (AID 1604); details: polyglutamine-induced protein aggregation inhibition assay; stronger effect = higher value; tested at 2.5 µM
[8] = compounds altering circadian rhythm period length – cell-based, LOPAC library, luminescence reporter (AID 2774); details: circadian reporter cells, at 7 µM, actives lie on both sides;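 also: values are relative to mean of DMSO wells on each plate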
[9] = test system: Hepatitis C virus NS3 helicase; experiment: blockers of NS3h binding to ssDNA – biochemical, fluorescence polarization, LOPAC1280 library, primary screen (AID 687035; in the data active = inhibition above about 37%); details: Purified HCV NS3 helicase, Cy5-dT15 ssDNA binding fluorescence polarization; stronger effect = higher value; concentration not given here
[10] = compounds altering Cy5-DNA-NS3h complex signal – biochemical, LOPAC1280, artefact control for HCV NS3 helicase inhibitor project (AID 687037); details: Cy5-DNA-NS3h complex fluorescence interference counterscreen
[11] = viability loss in pontine glioma line – cell-based, JHH-DIPG-1, MIPE4.0, CellTiter-Glo, qHTS, dose response (AID 1347062; cut-off not given, nearly all actives have AC50 up to about 27 µM;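 as to AC50: cells exposed to compound for two days before readout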); details: JHH-DIPG-1 viability, CellTiter-Glo ATP luminescence
[12] = viability loss in pontine glioma line – cell-based, SU-DIPG-XXV, MIPE5.0, CellTiter-Glo, qHTS, dose response (AID 1347065; cut-off not given, nearly all actives have AC50 up to about 26 µM;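 also: cells exposed to compound for 48 hours before ATP readout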); details: CellTiter-Glo ATP luminescence
[13] = blockers of cellular phospholipid synthesis – cell-based, LOPAC library, screen 4, primary screen (AID 1347384); details: animal cells, phospholipid biosynthesis inhibition screen; at 10 µM
[14] = viability loss in pontine glioma line – cell-based, SU-DIPG-XIII, MIPE5.0, CellTiter-Glo, qHTS, dose response (AID 1347064; cut-off not given, nearly all actives have AC50 up to about 23 µM;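 as to AC50: cells exposed to compound for 48 hours before the viability read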); details: CellTiter-Glo ATP luminescence
[15] = growth inhibition of DIPG cells – cell-based, MIPE4.0 library, CellTiter-Glo luminescence, qHTS (AID 1347066; cut-off not given, nearly all actives have AC50 up to about 30 µM;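 also: cells exposed to compound for 48 hours before readout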); details: SU-DIPG-VI viability, CellTiter-Glo ATP luminescence
[16] = target: NAD(+) hydrolase SARM1 (Homo sapiens) (UniProt Q6SZW1); experiment: blocking NAD cleavage by SARM1 SAM-TIR – cell lysate, NAD-Glo luminescence (AID 1508614;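 active = compound whose remaining NAD level is above about 45 nM, limit read from the data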;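 also: higher remaining NAD means stronger inhibition of SARM1 NADase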); details: SAM-TIR HEK293T lysate NADase, at 1 µM, stronger effect = higher value
Chain of NAD(+) hydrolase SARM1 (Homo sapiens) (Q6SZW1 whole entry, looked up, the tested form may be a part): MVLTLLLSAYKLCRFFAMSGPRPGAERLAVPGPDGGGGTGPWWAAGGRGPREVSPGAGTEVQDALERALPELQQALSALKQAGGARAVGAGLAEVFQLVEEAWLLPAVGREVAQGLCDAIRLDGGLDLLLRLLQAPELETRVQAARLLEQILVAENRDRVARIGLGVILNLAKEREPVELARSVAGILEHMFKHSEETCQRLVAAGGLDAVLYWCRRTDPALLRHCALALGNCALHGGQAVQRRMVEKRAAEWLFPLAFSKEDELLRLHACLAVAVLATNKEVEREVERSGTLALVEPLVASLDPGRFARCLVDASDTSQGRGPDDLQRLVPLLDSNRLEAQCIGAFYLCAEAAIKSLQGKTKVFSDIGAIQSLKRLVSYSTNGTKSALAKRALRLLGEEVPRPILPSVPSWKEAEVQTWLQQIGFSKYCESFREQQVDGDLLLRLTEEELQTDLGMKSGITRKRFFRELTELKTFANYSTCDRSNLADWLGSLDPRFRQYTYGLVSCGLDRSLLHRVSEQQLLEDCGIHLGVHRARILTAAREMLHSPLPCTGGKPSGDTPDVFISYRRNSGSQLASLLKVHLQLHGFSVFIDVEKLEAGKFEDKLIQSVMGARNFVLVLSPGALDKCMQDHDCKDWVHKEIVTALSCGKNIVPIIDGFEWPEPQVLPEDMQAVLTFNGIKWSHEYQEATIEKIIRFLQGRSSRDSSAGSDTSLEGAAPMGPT

[17] = target: Mitogen-activated protein kinase 7 (Homo sapiens) (UniProt Q13164); experiment: Gal4-ERK5 driven luciferase induction – cell-based, HTS, primary screen (AID 1508626;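 active = luciferase signal above three times the same-plate solvent-only control wells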;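 also: luciferase driven by Gal4-ERK5 fusion binding five Gal4 sites before minimal TATA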); details: HeLa Gal4-ERK5 transactivation, 18 h, at 5 µM, stronger effect = higher value
Chain of Mitogen-activated protein kinase 7 (Homo sapiens) (Q13164 whole entry, looked up, the tested form may be a part): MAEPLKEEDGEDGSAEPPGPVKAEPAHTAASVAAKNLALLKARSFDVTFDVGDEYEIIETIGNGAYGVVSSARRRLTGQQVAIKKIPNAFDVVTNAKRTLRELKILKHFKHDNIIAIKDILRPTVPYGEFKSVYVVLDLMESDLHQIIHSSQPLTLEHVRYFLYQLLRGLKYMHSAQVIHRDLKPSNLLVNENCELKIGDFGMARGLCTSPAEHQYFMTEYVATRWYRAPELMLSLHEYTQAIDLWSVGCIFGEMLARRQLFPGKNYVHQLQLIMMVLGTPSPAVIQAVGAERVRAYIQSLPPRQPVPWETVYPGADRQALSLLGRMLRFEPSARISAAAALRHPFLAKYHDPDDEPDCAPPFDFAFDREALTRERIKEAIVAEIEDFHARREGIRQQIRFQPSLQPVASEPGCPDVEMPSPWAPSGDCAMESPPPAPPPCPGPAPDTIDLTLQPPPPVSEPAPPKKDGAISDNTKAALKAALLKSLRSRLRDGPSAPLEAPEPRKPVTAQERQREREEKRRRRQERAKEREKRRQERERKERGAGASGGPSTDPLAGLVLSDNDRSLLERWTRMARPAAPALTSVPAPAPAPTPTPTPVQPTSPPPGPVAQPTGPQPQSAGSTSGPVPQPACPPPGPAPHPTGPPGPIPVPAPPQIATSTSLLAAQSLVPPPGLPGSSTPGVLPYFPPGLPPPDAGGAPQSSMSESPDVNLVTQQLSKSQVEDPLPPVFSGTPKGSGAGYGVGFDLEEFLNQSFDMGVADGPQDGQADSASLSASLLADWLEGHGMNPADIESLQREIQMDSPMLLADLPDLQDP

[18] = target: ATP-dependent translocase ABCB1 (Homo sapiens) (UniProt P08183); experiment: P-glycoprotein substrate transport blockade – cell-based (AID 377; in the data active = fluorescence slope change above about 50%); details: MDR1-expressing cells, fluorescent substrate accumulation slope; stronger effect = higher value; concentration not given here
Chain of ATP-dependent translocase ABCB1 (Homo sapiens) (P08183 whole entry, looked up): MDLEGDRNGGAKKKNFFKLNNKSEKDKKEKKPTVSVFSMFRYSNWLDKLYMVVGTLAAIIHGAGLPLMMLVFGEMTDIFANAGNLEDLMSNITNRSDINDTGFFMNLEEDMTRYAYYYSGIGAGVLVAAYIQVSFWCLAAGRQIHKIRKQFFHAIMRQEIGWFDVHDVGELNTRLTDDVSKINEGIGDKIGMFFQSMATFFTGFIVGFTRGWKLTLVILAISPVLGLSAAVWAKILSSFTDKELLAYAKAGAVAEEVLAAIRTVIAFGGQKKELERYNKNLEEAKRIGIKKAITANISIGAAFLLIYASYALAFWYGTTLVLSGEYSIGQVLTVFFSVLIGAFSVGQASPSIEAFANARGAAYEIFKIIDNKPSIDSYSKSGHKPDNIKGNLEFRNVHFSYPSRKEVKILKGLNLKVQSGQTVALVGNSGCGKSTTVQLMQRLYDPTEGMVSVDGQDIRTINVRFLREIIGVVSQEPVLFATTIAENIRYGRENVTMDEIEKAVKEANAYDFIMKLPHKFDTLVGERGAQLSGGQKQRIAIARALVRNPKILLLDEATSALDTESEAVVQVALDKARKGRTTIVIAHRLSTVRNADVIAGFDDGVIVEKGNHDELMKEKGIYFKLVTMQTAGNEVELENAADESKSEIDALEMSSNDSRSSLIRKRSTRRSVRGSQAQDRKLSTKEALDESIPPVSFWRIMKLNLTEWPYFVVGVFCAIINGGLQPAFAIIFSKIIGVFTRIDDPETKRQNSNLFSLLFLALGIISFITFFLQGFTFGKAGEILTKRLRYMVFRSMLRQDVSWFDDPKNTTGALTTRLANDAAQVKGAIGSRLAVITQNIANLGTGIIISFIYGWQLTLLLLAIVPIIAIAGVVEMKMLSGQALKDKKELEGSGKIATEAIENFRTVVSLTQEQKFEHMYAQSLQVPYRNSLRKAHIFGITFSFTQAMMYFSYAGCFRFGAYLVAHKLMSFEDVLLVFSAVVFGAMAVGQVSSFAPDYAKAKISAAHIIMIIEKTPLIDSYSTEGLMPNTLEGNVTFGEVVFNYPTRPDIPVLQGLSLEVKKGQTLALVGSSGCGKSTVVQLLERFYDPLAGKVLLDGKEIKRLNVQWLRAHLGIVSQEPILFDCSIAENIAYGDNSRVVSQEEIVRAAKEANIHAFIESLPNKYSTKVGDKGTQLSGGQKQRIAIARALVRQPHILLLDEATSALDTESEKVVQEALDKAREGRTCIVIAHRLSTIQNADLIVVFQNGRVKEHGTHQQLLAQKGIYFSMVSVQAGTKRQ

[19] = compounds altering viability of human ES cells (AID 493140); details: human embryonic stem cell survival screen; stronger effect = higher value;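 also: cells exposed to compounds for four days before counting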

C=CCc1ccc(O)c(-c2ccc(O)c(CC=C)c2)c1
outcome [1]: inactive
AC50 [2]: 23.5 µM (active)

NC(Cc1cc(I)c(Oc2ccc(O)c(I)c2)c(I)c1)C(=O)O (configuration not stated)
inhibition [3]: 2%
score [4]: 1.27
rescue above control [5]: -0.14
cytochrome c release ratio [6]: 4.78
inhibition of aggregation [7]: 79.3%

CC(C)c1ccc2c(c1)c(SC(C)(C)C)c(CC(C)(C)C(=O)O)n2Cc1ccc(Cl)cc1
period change [8]: 0.025 h (inactive)
inhibition [9]: 0% (inactive)
fluorescence ratio (interference) [10]: 0.9 (inactive)
outcome [11]: inactive
AC50 [12]: 18.6 µM (active)
outcome [13]: inactive

COc1cc(C)c(/C=C/C(C)=C/C=C/C(C)=C/C(=O)O)c(C)c1C
outcome [11]: inactive
AC50 [12]: 11.8 µM (active)

COc1cc(C[C@@H](CO)[C@H](CO)Cc2ccc(O)c(OC)c2)ccc1O
outcome [14]: inactive
outcome [12]: inactive

O=C(O)C[C@H](O)C[C@H](O)/C=C/c1c(C2CC2)nc2ccccc2c1-c1ccc(F)cc1
AC50 [12]: 9.34 µM (active)
outcome [15]: inactive
remaining NAD [16]: 10 nM (inactive)

COC(=O)Nc1nc2ccc(C(=O)c3ccc(F)cc3)cc2[nH]1
outcome [1]: inactive
AC50 [12]: 0.332 µM (active)
outcome [15]: inactive

CC(N)(Cc1ccc(O)c(O)c1)C(=O)O (configuration not stated)
period change [8]: -0.1 h (inactive)
inhibition [9]: 0% (inactive)
fluorescence ratio (interference) [10]: 1 (inactive)
outcome [13]: inactive

CN1[C@@H]2CC[C@H]1CC(OC(=O)C(CO)c1ccccc1)C2 (some centres not stated)
remaining NAD [16]: 10 nM (inactive)
luciferase signal [17]: 44 AU (inactive)

CN1CCC[C@H]1c1cccnc1
inhibition [3]: -24.3%
score [4]: 1.39
rescue above control [5]: 3.58
cytochrome c release ratio [6]: 0.71
inhibition of aggregation [7]: 47.1%
period change [8]: 0.09 h (inactive)
inhibition [9]: 0% (inactive)
fluorescence ratio (interference) [10]: 1 (inactive)
remaining NAD [16]: 10 nM (inactive)

Nc1nc(Cl)nc2c1ncn2[C@H]1C[C@H](O)[C@@H](CO)O1
outcome [1]: inactive

c1ccc(-c2ccccn2)nc1
period change [8]: -0.19 h (inactive)
inhibition [9]: -3% (inactive)
fluorescence ratio (interference) [10]: 1 (inactive)
outcome [13]: inactive

CCC[C@@H]1C[C@@H](C(=O)N[C@H]([C@@H](C)O)[C@H]2O[C@H](SC)[C@H](O)[C@@H](O)C2O)N(C)C1 (some centres not stated)
fluorescence slope change [18]: 65% (active)

C=C1/C(=C\C=C2/CCC[C@]3(C)[C@@H]([C@H](C)CCCC(C)(C)O)CC[C@@H]23)C[C@@H](O)C[C@@H]1O
survival [19]: 89.6 (inactive)
AC50 [11]: 2.35 µM (active)
AC50 [2]: 3.32 µM (active)
outcome [14]: inactive
outcome [12]: inactive
AC50 [15]: 16.6 µM (active)

Cc1c2oc3c(C)ccc(C(=O)NC4C(=O)NC(C(C)C)C(=O)N5CCCC5C(=O)N(C)CC(=O)N(C)C(C(C)C)C(=O)OC4C)c3nc-2c(C(=O)NC2C(=O)NC(C(C)C)C(=O)N3CCCC3C(=O)N(C)CC(=O)N(C)C(C(C)C)C(=O)OC2C)c(N)c1=O (configuration not stated) (I: TVP[Sar][NMeV] / II: TVP[Sar][NMeV]; ester I:1-I:C, II:1-II:C; linker I:N-II:N via Actinocin(9to1); configuration not given here)
outcome [1]: inactive
outcome [11]: inactive
outcome [2]: inactive
AC50 [14]: 0.00362 µM (active)
AC50 [12]: 0.0182 µM (active)
outcome [15]: inactive

CCN(CC)C(=O)[C@]1(c2ccccc2)C[C@@H]1CN
remaining NAD [16]: 10 nM (inactive)

CCCc1nc(C(C)(C)O)c(C(=O)O)n1Cc1ccc(-c2ccccc2-c2nn[nH]n2)cc1
outcome [11]: inactive
outcome [2]: inactive
outcome [14]: inactive
outcome [12]: inactive
outcome [15]: inactive
remaining NAD [16]: 10 nM (inactive)

O=C(O)COCCN1CCN([C@H](c2ccccc2)c2ccc(Cl)cc2)CC1
remaining NAD [16]: 10 nM (inactive)

O=C(OC1C[C@@H]2CC3C[C@H](C1)N2CC3=O)c1c[nH]c2ccccc12 (some centres not stated)
outcome [13]: inactive

CN(C)[C@@H]1C(=O)C(C(=O)NCN2CCCC2)=C(O)[C@@]2(O)C(=O)C3=C(O)c4c(O)cccc4[C@@](C)(O)C3CC12 (some centres not stated)
fluorescence slope change [18]: 66.4% (active)
survival [19]: 2.5 (inactive)
